Screens as filed in PubChem BioAssay.
Peg3 prom inh: Peg3 promoter-driven luciferase inhibitors, primary screen, cell-based, HeLa, luciferase luminescence; 360,000 compounds, 1.7% hits; HeLa PEG-Prom luciferase reporter, overnight; inhibition, % at 20 µM;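 active = inhibition of at least 50% at 20 µM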
HIF-2a inh: HIF-2a reporter inhibitors, primary screen, luminescence, 786-0 RCC cells; AID 624352, 2012; 786-0 RCC cells HIF-2a reporter, luciferase luminescence, overnight; 360,000 compounds, 0.72% hits; inhibition, % at 18.8 µM;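 active = inhibition of the luminescence signal of 40% or more relative to plate controls, in a single-dose primary screen at 18.75 µM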
Shn3 3UTR inh: reduction of Shn3 3'UTR firefly luciferase signal, primary screen, Schnurri-3 inhibitor project, cell-based, Clone20 osteoblasts, set 2. Clone20 osteoblast Shn3 3'UTR firefly luciferase, 24 h. inhibition, % at 12.5 µM. 360,000 compounds, 0.52% hits. AID 588674, 2011;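 active = mean inhibition of at least 75% with every replicate also reaching 75%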;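 also: 0% = median of neutral control wells and 100% = pilot-screen positive control compound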
KKLEB cytotox: cytotoxicity in KKLEB CF airway cells, primary screen, cytotoxicity control for CF NF-kB inhibitor project, cell-based, uHTS, fluorescence assay plates; 360,000 compounds, 0.36% hits; activity change (cytotoxicity), % at 5 µM; KKLEB CF airway cells viability, ATPlite luminescence, overnight; stronger effect = lower value; cells stimulated with P. aeruginosa culture filtrate;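 active = corrected activity change at or below -50% at 5 µM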
CF NFkB block: inhibitors of PAF-induced NF-kB signaling, primary screen, cell-based, GFP fluorescence, uHTS; KKLEB NF-kB-GFP reporter, GFP fluorescence overnight; inhibition, % at 5 µM; 360,000 compounds, 0.86% hits; AID 588850, 2011;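 active = at least 50% inhibition at 5 µM, scaled per plate between neutral and stimulator controls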;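 also: PAF is a Pseudomonas aeruginosa culture filtrate used as stimulus; plate controls were PAF-stimulated DMSO wells for no effect and unstimulated DMSO wells for full effect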
* = called active by the depositor; ? = inconclusive; . = no result shown. Sampled rows, rich in hits. Any-hit rate of the full collection: about 2.6%.

SMILES | Peg3 prom inh | HIF-2a inh | Shn3 3UTR inh | KKLEB cytotox | CF NFkB block
c1ccc(COc2ccccc2CNC23CC4CC(CC(C4)C2)C3)cc1 | 75* | 13 | -8 | -12 | 19
COc1ccc2nc(C)cc(Nc3ccc(N4CCOCC4)cc3)c2c1 | 29 | 30 | 8 | -10 | -40
COc1ccc2[nH]c3c(c2c1)CCN1C(=O)C(CC(=O)NC/C=C(\C)CCC=C(C)C)C[C@H](C(=O)N2CCOCC2)[C@@]31CCC1CCCC1 (stereo partly drawn) | 59* | 0 | 36 | 8 | -16
Cc1c(OC(C)C(=O)NCc2cccnc2)ccc2c3c(c(=O)oc12)CCCC3 (stereo not drawn) | 10 | 12 | 8 | -11 | 4
N=c1c2c(n(Cc3cccc(Cl)c3)c3c1CCC3)CCCC2 | 54* | -5 | 74 | -14 | 21
COc1ccc(/C=C2/SC(=S)N(CCCC(=O)Nc3cccc(O)c3)C2=O)cc1 | -53 | 56* | 3 | 1 | -17
O=C(Nc1cccc(Cl)c1)Nc1cccc(C(=O)O)c1 | -28 | -17 | 22 | -13 | 2
CCCC(=O)NC(c1ccc(OC)c(OC)c1)c1cc(Cl)c2cccnc2c1O (stereo not drawn) | 48 | 6 | 88* | -5 | -2
COC(=O)c1ccc(OCC(O)CN2C(=O)c3ccccc3S2(=O)=O)cc1 (stereo not drawn) | -4 | -2 | -7 | -3 | 8
COc1cc(/C=N/NC(=O)CCn2cnc(-c3ccccc3)c2-c2ccccc2)ccc1O | 53* | 20 | -4 | 4 | -8
O=C(NCc1ccccc1)C1C(c2ccccc2)=Nc2ccccc2N1C(=O)c1cccnc1 (stereo not drawn) | . | 1 | . | . | .
Cc1ccc(S(=O)(=O)c2cc3ccc(O)cc3oc2=O)cc1C | 3 | 8 | -1 | 8 | -22
CC1(C)CC(NC(=O)c2ccc(Cl)c(S(=O)(=O)N(Cc3ccccc3)c3ccccc3)c2)CC(C)(C)N1 | 107* | 1 | -4 | -8 | 13
CCOC(=O)C1(C)CCCN(C(=O)c2ccc(OC)cc2OC)C1 (stereo not drawn) | 3 | 7 | 3 | -3 | 21
Cc1ccc(C2=NOC(=O)/C2=C\C=C\c2ccccc2)cc1 | 106* | 24 | 95* | -61* | 92*
CCCn1nc([N+](=O)[O-])c(C(C#N)c2nc3ccccc3o2)c(Cl)c1=O (stereo not drawn) | 19 | -6 | 20 | 6 | 13
Cc1c(CCC(=O)NCCCC(=O)O)c(=O)oc2cc3oc4c(c3cc12)CCCC4 | -69 | 72* | 25 | 4 | -7
O=C(/C=C/Nc1ccc(F)cc1F)c1ccco1 | -13 | -73 | -39 | -58* | -10
COc1cccc(/C=C2\SC(=S)N(CCCC(=O)N(CCO)c3ccccc3)C2=O)c1 | 79* | 86* | -10 | 1 | 13
O=C(Nc1ccc(Cl)cc1)c1ccc(-c2ccccn2)s1 | -269 | -246 | -77 | 10 | 2
CCOC(=O)C1CCN(C(=O)c2ccc(OCC(=O)Nc3cccc(C(F)(F)F)c3)c(OC)c2)CC1 | 6 | 7 | 89* | -2 | 18
COc1ccc2nc(C)cc(SCC(=O)N/N=C/c3ccc(O)cc3O)c2c1 | 34 | 21 | 87* | -14 | 12
COC(=O)c1ccc(CC2(C)C(=O)Nc3ccc(-c4cccc(C(F)(F)F)c4)cc32)o1 (stereo not drawn) | 10 | 27 | 19 | -5 | 19
CS(=O)(=O)Nc1ccc([N+](=O)[O-])cc1Oc1ccccc1 | 10 | 32 | 13 | -3 | 69*
O=C(COc1cc(O)c2c(=O)cc(-c3ccccc3)oc2c1)c1ccccc1 | -19 | -22 | -7 | -9 | 0
SMILES | Peg3 prom inh | HIF-2a inh | Shn3 3UTR inh | KKLEB cytotox | CF NFkB block
CCN(CC)S(=O)(=O)c1cccc(NC(=O)CNc2cccc(S(=O)(=O)N3CCCC3)c2)c1 | 13 | 25 | 87* | -3 | 18
COc1ccc(-c2cc(C(=O)N3CCN(c4ccccn4)CC3)c3ccccc3n2)cc1 | -47 | -195 | -90 | -61* | 16
CC1(c2ccccc2)CC(C)(C)N2C(=O)C3(C(C#N)=C(N)Oc4cc(O)ccc43)c3cccc1c32 (stereo not drawn) | 22 | 33 | 15 | 4 | 13
C[C@@H]1O[C@@H](O[C@H]2[C@H](Oc3cc(O)c4c(c3)OC(c3ccc(O)cc3)CC4=O)O[C@H](CO)[C@@H](O)[C@@H]2O)[C@H](O)[C@H](O)[C@H]1O (stereo partly drawn) | -2 | 1 | -2 | -54* | -6
COc1cc(Cl)c(C)cc1NC(=O)c1ccccc1NC(=O)CN1CCN(C(C)=O)CC1 | -14 | 0 | -6 | 5 | -6
COc1ccc(-c2ccc3nnc(SCC(=O)NCC4CCCO4)n3n2)cc1 (stereo not drawn) | 5 | -6 | 3 | 8 | -7
COC(=O)c1ccc(-c2nn(C)c(=O)c3ccccc23)cc1 | 2 | 8 | -3 | 3 | -2
CCOC(=O)c1ccc(NC(=O)c2nc(S(=O)(=O)Cc3ccccc3)ncc2Cl)cc1 | 110* | 89* | 96* | -66* | 95*
O=C(CSCC(=O)Nc1ccccc1)N/N=C/c1c(O)ccc2ccccc12 | 52* | 5 | 93* | -15 | 27
CCOC(=O)C(=Cc1ccc(-n2ccnc2)cc1)C(=O)OCC | 107* | 93* | 75 | -9 | 71*
CC(=O)NCc1ccc(C(=O)CCl)s1 | 69* | 18 | -13 | -26 | 9
COc1cc(/C=C/c2ccc3cccc(O)c3n2)cc(OC)c1OC | 95* | -60 | -10 | -4 | 8
CCCCCCc1cc2cc(S(=O)(=O)c3ccc(F)c(Cl)c3)c(=O)oc2cc1O | 49 | 21 | 9 | -72* | 60*
C=CCN(CC(=O)Nc1cccnc1)S(=O)(=O)c1ccc(Cl)cc1 | 22 | 19 | 4 | -14 | -1
CCn1nc(C(=O)Nc2nc(-c3ccccn3)cs2)c2ccccc2c1=O | 51* | -4 | 79 | -4 | -17
CCC(=O)NC(c1cc(Cl)c2cccnc2c1O)C(C)C (stereo not drawn) | 35 | 16 | 69 | 7 | 1
O=C(NCc1ccccc1C(F)(F)F)c1cccc2c1C(=O)c1ccc(N3CCC(N4CCCCC4)CC3)cc1S2(=O)=O | 106* | -13 | ? | -13 | 4
COc1ccccc1-c1cc(C(=O)Nc2cc(C)n(Cc3ccc(Cl)cc3)n2)no1 | 12 | -18 | 9 | -76* | 60*
COc1ccc(-n2sc3ccccc3c2=O)cc1 | -138 | -65 | 23 | -11 | 63*
